The target of the first experiment is ZFAND2A. In words: pooled miR-30 sensor sort-seq; sequence = guide strand. Particulars: shRNA.
In turn, TTGGGCACATACCATCTGCAGC registered a sensor-assay potency score (higher = more potent) of -1.16.
Sequence TTACAGAGTGGGCATACTGGGA gave a sensor-assay potency score (higher = more potent) of -0.899.
In turn, TTCTCTTTCTTCTTCCCAGGGT returned a sensor-assay potency score (higher = more potent) of 0.483.
As to AGTCTTTTCTGAACAATGCTTC, the sensor-assay potency score (higher = more potent) is -1.25.
TTTCTGAACAATGCTTCCCCAA displayed a sensor-assay potency score (higher = more potent) of -0.747.
The same measure, in the same setting: in the case of TACCATCTGCAGCATCTCTTTC it was -0.989.
On the same count and under the same terms, for TTCTGAACAATGCTTCCCCAAA the value was -1.18.
Take TTTTACTGGAAGAAAATCTAGC: the sensor-assay potency score (higher = more potent) was -0.26.
Consider TCTCTTTCTTCTTGCAGCCCTC, for which the sensor-assay potency score (higher = more potent) was -1.15.
Take TACTGGGACGAGCACATCCTTC: the sensor-assay potency score (higher = more potent) is -1.34.
With TACTGGAAGAAAATCTAGCTGC, the sensor-assay potency score (higher = more potent) was determined as 0.313.

In the next experiment the target is ZFAND6. The experiment is described as above. The settings on record: shRNA.
Sequence TTTTCACCAACAACTACTGGAT displayed a sensor-assay potency score (higher = more potent) of -0.128.
TACTACTATTCTGTCTTTGAAG yielded a sensor-assay potency score (higher = more potent) of -0.924.
In the case of TTATTCTACCATTACTACTATT, the sensor-assay potency score (higher = more potent) is -1.18.
The sequence TAGAGTCTAATGCTGACTGGGC registered a sensor-assay potency score (higher = more potent) of -0.0965.
Regarding TTGTGTACATCTGAGTAACGGT, the sensor-assay potency score (higher = more potent) was -0.562.
Sequence TAGCATACTGAACACATGCCAT registered a sensor-assay potency score (higher = more potent) of -0.592.
Sequence TAGATGAAGATGTAGAGTCTAA registered a sensor-assay potency score (higher = more potent) of -0.473.
Take TTCCTGCACATGAAACAGCGAT: the sensor-assay potency score (higher = more potent) is -1.19.
With TTTCTCAGCAGCATCGGCTTTG, the sensor-assay potency score (higher = more potent) was -0.787.
For TTCCATAAAATCCACAGCCAGT, the sensor-assay potency score (higher = more potent) is -1.07.
Take TCTACCATTACTACTATTCTGT: the sensor-assay potency score (higher = more potent) was 0.0585.
For the sequence AAGATGTAGAGTCTAATGCTGA, the sensor-assay potency score (higher = more potent) was -0.785.

The next experiment addresses ZFHX4. The experiment is described as above. Particulars: shRNA.
For the sequence TAGAGCTACTATCACTTCCTAC, the sensor-assay potency score (higher = more potent) was -0.103.
On to TTTGTTACCAATACTATCGGTG, for which the sensor-assay potency score (higher = more potent) is -0.044.
For ATCGCTAACACAACCATCGAAT, the sensor-assay potency score (higher = more potent) was -0.685.
Consider TAACATTTCACATTCTTGCATG, for which the sensor-assay potency score (higher = more potent) was -0.369.
TTTGTCATCGCAGACCTCCGTG had a sensor-assay potency score (higher = more potent) of -0.26.
Regarding TTTATTTCTCTGTCGTTCCTTA, the sensor-assay potency score (higher = more potent) was found to be 0.274.
On the same count and under the same terms, for TTGAAGTTCAGCTTCACTCAGT the value was 0.0714; for TTGCTTGTTCGAATGTACCGTT, 0.0955.
The same measure, in the same setting: for TTGATCTTGCAGTGTGTCGGGG the value was 0.234; for TTCTTCTGTACCTTCTGCCTGT, 0.382; for TTGCTCTCTGACATCTTGCTAG, -0.546.
The sequence TTTGTTGCTGAGGACGTCCTGA displayed a sensor-assay potency score (higher = more potent) of -0.337.

Another experiment has as its target ZFP62. The description is as above. Particulars: shRNA.
The sequence ATACATAAGGTCTCTCTCCGGT had a sensor-assay potency score (higher = more potent) of 0.0569.
As to TTTATGTTGAACAAGGCGGGAA, the sensor-assay potency score (higher = more potent) is 0.133.
TTCTGCTTGAGAAAAAAGCTTT showed a sensor-assay potency score (higher = more potent) of -0.449.

The values above are taken from the OligoGym collection.
Also: reference of the scale not given here.
